Results reported in PubChem BioAssay (NCATS).
Records with an inconclusive call do not appear. Activity calls are given as the source filed them. The call rests on the fitted dose curve; in most records, active means well fitted curve in the direction sought with a large enough effect; inconclusive means small, poorly fitted or top-dose-only effect, or another doubt; inactive means no such curve, though single readings can be large; an effect the other way counts as inactive or inconclusive.

Tests used:
[1] = qHTS assay for measurement of the activity of small molecule inhibitors on Zika virus induced Caspase-3 activity in human iPSC derived neural progenitor cells (hNPCs) (AID 1224857); further: nearly all actives have a fitted effect of over 65% in size
Summary of the method: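 Caspase-3/7 induction by a 6-hour ZIKV infection was quantified with a luminescent Caspase-Glo 3/7 reagent incubated 30 minutes at room temperature. Compounds were preincubated with hNPCs for 1 hour; inhibition was calculated against uninfected and infected control wells.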

[2] = qHTS assay to identify small molecule inhibitors of chordoma cells - UCH-1 (AID 1259355); further: nearly all actives have a fitted effect of over 55% in size
Summary of the method: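 Screening used approved and investigational drugs in 15-point titration against 800 seeded cells per well. A fixed combination of auranofin with camptothecin, doxorubicin, rubitecan and topotecan followed compound addition, and growth was scored by CellTiter-Glo after 48hr.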

[3] = qHTS assay to identify small molecule inhibitors of chordoma cells - UCH-2 (AID 1259356); further: series mostly up to about 46 µM
[4] = NS1 protein of Zika virus - qHTS assay to identify small molecule inhibitors in human HEK 293 cells (AID 1347053); further: series mostly up to about 46 µM; nearly all actives have a fitted effect of over 55% in size
Summary of the method: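 Readout was TR-FRET using paired anti-NS1 antibodies after 24 h infection of HEK 293 cells with ZIKV MR766 (MOI = 0.5). Compound preceded virus by 1 h; reduced signal reflects lower NS1 expression.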

[5] = qHTS of pediatric cancer cell lines to identify multiple opportunities for drug repurposing: Primary screen for TC32 cells (AID 1347089); further: nearly all actives have a fitted effect of over 60% in size
Summary of the method: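 In the primary qHTS, MIPE compounds were tested at 11 concentrations (0.78 nM to 46 µM) and NPC compounds at 8 (0.59 nM to 46 µM) on TC32 cells for 48 h. CellTiter-Glo luminescence gave viability.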

[6] = qHTS of pediatric cancer cell lines to identify multiple opportunities for drug repurposing: Primary screen for DAOY cells (AID 1347090); further: series mostly up to about 46 µM; nearly all actives have a fitted effect of over 55% in size
Summary of the method: (§1)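 Viability measured as metabolically active cells via CellTiter-Glo luminescence following 48 hours of compound exposure, 11-point dilutions in confirmatory testing. 500-1,000 cells/well plated 5 hours before dosing; controls were DMSO and 2.3 µM bortezomib.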

[7] = qHTS of pediatric cancer cell lines to identify multiple opportunities for drug repurposing: Primary screen for SJ-GBM2 cells (AID 1347091)
Summary of the method: as §1

[8] = qHTS of pediatric cancer cell lines to identify multiple opportunities for drug repurposing: Primary screen for A673 cells (AID 1347092); further: nearly all actives have a fitted effect of over 45% in size
Summary of the method: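 48 h compound exposure, A673, 500-1,000 cells/well, 37 degrees C/5% CO2. MIPE: 11-point, 0.78 nM-46 µM; NPC: 8-point, 0.59 nM-46 µM (final). Readout CellTiter-Glo luminescence after 15 min RT.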

[9] = qHTS of pediatric cancer cell lines to identify multiple opportunities for drug repurposing: Primary screen for SK-N-MC cells (AID 1347093); further: series mostly up to about 46 µM
Summary of the method: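 Metabolically active cells were quantified by ATP-dependent luminescence (CellTiter-Glo, 15 min at room temperature) following 48 h treatment. Cells had been plated at 500-1,000 per well and settled for 5 h beforehand.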

[10] = qHTS of pediatric cancer cell lines to identify multiple opportunities for drug repurposing: Primary screen for BT-37 cells (AID 1347094); further: series mostly up to about 57 µM
Summary of the method: (§2)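 Viability was measured as metabolically active cells after 48 hours of treatment, read by CellTiter-Glo luminescence. Compounds were tested at multiple final concentrations, giving concentration-response curves.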

[11] = qHTS of pediatric cancer cell lines to identify multiple opportunities for drug repurposing: Primary screen for NB-EBc1 cells (AID 1347095)
Summary of the method: as §2

[12] = qHTS of pediatric cancer cell lines to identify multiple opportunities for drug repurposing: Primary screen for U-2 OS cells (AID 1347096); further: nearly all actives have a fitted effect of over 50% in size
Summary of the method: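 Viability after 48 h compound treatment at 37C, 500-1,000 cells/well, read as ATP luminescence with CellTiter-Glo. Primary screens used 11-point (MIPE, 0.78 nM-46 µM) or 8-point (NPC, 0.59 nM-46 µM) final concentrations; follow-up screens used 11-point dilutions.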

[13] = qHTS of pediatric cancer cell lines to identify multiple opportunities for drug repurposing: Primary screen for Saos-2 cells (AID 1347097); further: nearly all actives have a fitted effect of over 40% in size
Summary of the method: as §2

[14] = qHTS of pediatric cancer cell lines to identify multiple opportunities for drug repurposing: Primary screen for SK-N-SH cells (AID 1347098);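 further: DMSO served as neutral control and bortezomib at 2.3 µM as positive control; nearly all actives have a fitted effect of over 65% in size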
Summary of the method: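 Cells (500-1,000/well) rested 5 h, then received compounds for 48 h; metabolically active cells were measured by CellTiter-Glo luminescence. Final concentrations spanned up to 46 µM (MIPE, 11-point) or 0.59 nM-46 µM (NPC, 8-point) in primary screens, 11-point in follow-ups.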

[15] = P-glycoprotein substrates identified in KB-8-5-11 adenocarcinoma cell line, qHTS therapeutic library screen (AID 1346987); conditions: outcome: dose series up to 44.5 µM; further: series mostly up to about 44 µM; nearly all actives have a fitted effect of over 65% in size
Summary of the method: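 Compounds are pinned in dose-response onto KB-8-5-11 cells (500 cells/well, colchicine-free medium) and left 72 h at 37 degree C. CellTiter-Glo luminescence then yields AC50 values.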

Measured: Potency

O=c1[nH]c(=O)n([C@H]2C[C@H](O)[C@@H](CO)O2)cc1I
not listed: [15]
inactive: all other assays above

O=C(O)c1cc(=O)c2ccccc2o1
not listed: [8] | [14]
inactive: all other assays above

NCC1CCC(C(=O)Oc2ccc(CCC(=O)O)cc2)CC1 (stereo not drawn)
not listed: [7] | [11] | [14]
inactive: all other assays above

CCOC(=O)c1cccnc1
inactive: all assays above

NS(=O)(=O)c1ccc(NC(=O)CCC(=O)O)cc1
not listed: [14]
inactive: all other assays above
